Rows were chosen to be rich in hits. Some 2.2% of all compounds tested hit in one or more screens of this group.
M1 PAM parental = M1 PAM counterscreen hit in parental CHO-K1 cells; ATP EC20, Fluo-8 calcium fluorescence; 0% at ATP EC20, 100% at ATP max; activation, % at 3 µM; 360,000 tested, 0.02% active; AID 602247;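 active means activation above the run cutoff, the mean activation of all test compounds plus 3 SD, cut at about 40% in these data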;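 further: peak over basal fluorescence ratio in a 140 s read after ATP addition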
TMEM16A act = mouse TMEM16A channel activation, primary screen; Q8BHY3; HEK293 TMEM16A/YFP-H148Q/I152L, iodide quench fluorescence; hits give low values; B-score at 10 µM; 340,000 tested, 0.3% active; AID 623877;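 active means fluorescence-ratio B-score plate-corrected deviation score at least 3 library SD below zero, with starting fluorescence score within 5 deviations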;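 further: channel opened by trigger with iodide after compound preincubation; score built on the fluorescence ratio of max minus min over baseline; more negative score means more quench and so TMEM16A activation or potentiation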
NTR1 agonist = activates human neurotensin receptor 1. P30989. NTR1-U2OS beta-arrestin-GFP spot imaging, agonist mode. activation, % at 20 µM. 330,000 tested, 0.17% active;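 active means activation at or above 40% of the spot to cytoplasm intensity ratio, with at least 20 cells analyzed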
Target sequence (P30989 whole entry, looked up): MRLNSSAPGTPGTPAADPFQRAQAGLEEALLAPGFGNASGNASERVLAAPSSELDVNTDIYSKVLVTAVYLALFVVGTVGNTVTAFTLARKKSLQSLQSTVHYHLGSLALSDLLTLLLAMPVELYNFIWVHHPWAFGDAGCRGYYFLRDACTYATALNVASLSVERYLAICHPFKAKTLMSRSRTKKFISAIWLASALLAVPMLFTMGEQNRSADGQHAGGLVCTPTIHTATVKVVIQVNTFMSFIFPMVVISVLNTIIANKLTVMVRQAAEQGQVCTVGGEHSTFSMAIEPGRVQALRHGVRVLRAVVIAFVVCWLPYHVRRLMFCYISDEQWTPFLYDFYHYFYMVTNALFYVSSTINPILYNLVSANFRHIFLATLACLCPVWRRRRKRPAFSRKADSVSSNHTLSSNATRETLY
TMEM16A inh = blocks the mouse calcium-activated chloride channel TMEM16A. 310,000 tested, 1.2% active. normalized B-score (activity score, 25-100; higher = stronger inhibition) at 10 µM. Q8BHY3. HEK293 TMEM16A/YFP iodide influx fluorescence, ionomycin;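 active means ratio plate-corrected score three or more library SD toward inhibition, starting fluorescence score within five deviations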;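 further: score derived from kinetic fluorescence span divided by baseline fluorescence per well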
CHO-K1 Ca antag = counter-screen for M1 antagonists: effect in parental CHO-K1 cells | ATP-induced calcium, Fluo-8 fluorescence | AID 602250 | 360,000 tested, 0.6% active | inhibition, % at 3 µM;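 active means inhibition above a per-plate cutoff, the plate's mean sample inhibition plus 3 SD, cut at about 24% in these data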
CHO-K1 Ca ag = counter-screen for M1 agonists: effect in parental CHO-K1 cells; Fluo-8 calcium fluorescence; scaled to maximal ATP response, vehicle zero; activation, % at 3 µM; 360,000 tested, 0.48% active; AID 602248; in the data active means activation above about 15%;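 further: untransfected CHO-K1 host cells lacking M1 receptor as counterscreen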
NTR1 ag confirm = NTR1 (human) agonism, confirmed; shares compounds with NTR1 agonist; NTR1-U2OS beta-arrestin-GFP translocation imaging; activation, % at 20 µM; 480 tested, 38% active; AID 504550;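 active means mean activation at 20 µM of at least 40%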
Large screens that a line does not name were inactive (follow-up assays come after a bar, where shown).

C[C@]12CCC(O)CC1CCC1C2CC[C@]2(C)C(c3cc(C(F)(F)F)n[nH]3)CCC12 (stereo not given in full)	NTR1 agonist 74 | NTR1 ag confirm inactive
O=C(Nc1ccc(Cl)cc1)Nc1ccc(Cl)c(Cl)c1	none (no result: M1 PAM parental, TMEM16A act, TMEM16A inh, CHO-K1 Ca antag, CHO-K1 Ca ag)
CC(C)(C)OC(=O)COc1cc(O)c2c(=O)cc(-c3ccccc3)oc2c1	none
COc1cc(OC)c2cc(C(=O)N/N=C/c3cccc(OC)c3O)[nH]c2c1	NTR1 agonist 60 | NTR1 ag confirm 73
CCOc1cccc(-c2nn(-c3ccccc3)cc2/C=C(/C#N)C(=O)NCCCn2ccnc2)c1	NTR1 agonist 44 | NTR1 ag confirm inactive
CC1=C(C(=O)N(C(C)C)C(C)C)CC(CC(=O)NCc2cccs2)C(=O)N1CCCN1CCCC1=O (stereo not given)	none (no result: TMEM16A act, NTR1 agonist, TMEM16A inh)
CC(C)Nc1ccc(Nc2ccnc3cc4ccccc4cc23)cc1	NTR1 agonist 51 | NTR1 ag confirm 85
CCNC(=S)N/N=C(\C)c1ccc2ccccc2c1OC(F)F	none
O=C(N/C=N/OCc1ccc(Cl)cc1Cl)NOCc1ncc(C(F)(F)F)cc1Cl	NTR1 agonist 41 | NTR1 ag confirm inactive
N/C(Cc1ccc(Cl)cc1)=N\OC(=O)c1ccccc1	none
CCOC(=O)C1CCN(C(=O)c2ccc3c(c2)OCCO3)CC1	none (no result: TMEM16A inh)
COc1cccc(OC)c1C(=O)Oc1ccc2c(c1)O/C(=C\c1ccncc1)C2=O	NTR1 agonist 52 | NTR1 ag confirm 56
NC(=O)c1ncn([C@@H]2O[C@H](CNCc3cc(Cl)ccc3OCc3ccc(Cl)cc3)[C@@H](O)[C@H]2O)n1	none (no result: TMEM16A act, NTR1 agonist, TMEM16A inh)
O=C(C=P(c1ccccc1)(c1ccccc1)c1ccccc1)c1ccccc1-c1ccccc1C(=O)C=P(c1ccccc1)(c1ccccc1)c1ccccc1	none (no result: NTR1 agonist, TMEM16A inh)
CO/N=C/NC(=O)NOCc1ncc(C(F)(F)F)cc1Cl	none
COC(=O)Cn1c(C(F)(F)F)nc2ccccc21	none
FC(F)(F)c1ccc(N2CCOCC2)c(Nc2nc3ccccc3n3cnnc23)c1	NTR1 agonist 45 | NTR1 ag confirm inactive
COc1cc(C(=O)N/N=C/c2ccc(OC(=O)c3cccc(C)c3)cc2)ccc1O	NTR1 agonist 52 | NTR1 ag confirm inactive
COc1ccc(Nc2ccnc3ccccc23)cc1	none
COc1cc2c3nnc(-c4ccc(F)cc4)c-3cn(Cc3cccc(F)c3)c2cc1OC	NTR1 agonist 65 | NTR1 ag confirm 71
CCC1CCCCN1S(=O)(=O)c1ccc(C(=O)Nc2nnc(C3CC3)o2)cc1 (stereo not given)	none
S=C(NCCc1cccc(Cl)c1)NCc1ccccc1	none
COc1ccc(C(C[N+](=O)[O-])c2c(C)[nH]n(-c3ccccc3)c2=O)cc1 (stereo not given)	NTR1 agonist 42 | NTR1 ag confirm inactive
O=C(NCCc1c[nH]c2ccccc12)OCCCCOC(=O)NCCc1c[nH]c2ccccc12	NTR1 agonist 67 | NTR1 ag confirm inactive
O=C1c2[nH]nc(-c3ccccc3O)c2C(c2cccc(Cl)c2)N1Cc1ccco1 (stereo not given)	NTR1 agonist 46, CHO-K1 Ca antag 24 | NTR1 ag confirm inactive
Cc1cccc(OCCSc2nc3ncnc(N)c3[nH]2)c1	none
CCC(COC)Oc1cc(NCc2ccccc2)c2ncn(C(C)C)c2c1 (stereo not given)	NTR1 agonist 44 (no result: TMEM16A inh) | NTR1 ag confirm inactive
COc1ccc([C@H]2N[C@]3(CCCN(CC4CCCCC4)C3=O)[C@H]3C(=O)N(Cc4ccccc4)C(=O)[C@@H]23)cc1	none (no result: TMEM16A act, NTR1 agonist, TMEM16A inh)
CCCCCCCCNCCS(=O)(=O)NC1CCCCC1	none (no result: TMEM16A act, NTR1 agonist, TMEM16A inh)
O=C1NC[C@@H](Cc2cccc3ccccc23)N(CCCCC2CCCCC2)C1=O	NTR1 agonist 41 | NTR1 ag confirm inactive
CCCS(=O)(=O)NC(=O)C1(C)CCCN(C(=O)c2ccc(SC(F)(F)F)cc2)C1 (stereo not given)	none (no result: TMEM16A act, NTR1 agonist, TMEM16A inh)
CC(C)c1ccc(C(=O)N2CCCCC2c2cc(C(=O)Nc3ccncc3)no2)cc1 (stereo not given)	none (no result: TMEM16A act, NTR1 agonist, TMEM16A inh)
O=C(CC1Nc2ccccc2NC1=O)Nc1cc(Cl)cc(Cl)c1 (stereo not given)	NTR1 agonist 73 | NTR1 ag confirm 54
O=C(Oc1cccc(C(=S)N2CCOCC2)c1)c1cccc([N+](=O)[O-])c1	none
Cc1ccccc1C(=O)N1CCc2cc(-c3csc(NC(=O)CN4CCCC4)n3)ccc21	NTR1 agonist 54, TMEM16A inh 25 | NTR1 ag confirm inactive
COc1ccc(Cn2c(SCc3cc(C)ccc3C)nc3cc(OC)c(OC)cc3c2=N)cc1	NTR1 agonist 48 | NTR1 ag confirm inactive
Cc1cc2ncn(C3CC(=O)N(C)C3=O)c2cc1C (stereo not given)	none
CCCCn1c(SCC(=O)N2CCC(C)CC2)nc2cc(S(N)(=O)=O)ccc21	NTR1 agonist 44 | NTR1 ag confirm 50
CC(C)=CCOc1ccc2c(C)c(CCC(=O)N3C[C@H]4C[C@@H](C3)c3cccc(=O)n3C4)c(=O)oc2c1C	none (no result: TMEM16A act, NTR1 agonist, TMEM16A inh)
CC(C)COC(=O)N1CCCCC1c1cc(C(=O)Nc2ccccc2)no1 (stereo not given)	none (no result: TMEM16A act, NTR1 agonist, TMEM16A inh)
Cc1ccc(F)cc1C(=O)N1CCCC(c2cc(C(=O)Nc3ccccc3Cl)no2)C1 (stereo not given)	none (no result: TMEM16A act, NTR1 agonist, TMEM16A inh)
COC(=O)CSc1nnc2c3c4c(sc3nc(-n3nc(C)cc3C)n12)COC(C)(C)C4	none
CCOC(=O)c1cc(-c2ccccc2)sc1NC(=O)C(C)Sc1nnc(N)s1 (stereo not given)	NTR1 agonist 44 | NTR1 ag confirm inactive
Clc1ccc(C2=Nn3c(nnc3-c3cc(-c4ccccc4)n[nH]3)SC2)cc1	NTR1 agonist 47 | NTR1 ag confirm 48
C[C@H](NC(=O)c1nc[nH]c1C(=O)N[C@@H](Cc1ccccc1)C(=O)OC(C)(C)C)C(=O)OCc1ccccc1	NTR1 agonist 41 | NTR1 ag confirm inactive
CCn1c(SCc2ccc(Cl)cc2Cl)nc2nc3c(cc2c1=O)CCCC3	NTR1 agonist 44 | NTR1 ag confirm inactive
CC(C)C[C@H](NC(=O)CC[C@H]1O[C@@H](n2ccc(=O)[nH]c2=O)[C@H](O)[C@@H]1O)C(=O)O	none (no result: TMEM16A act, NTR1 agonist, TMEM16A inh)
O=C(Nc1ccc(N2CCN(C(=O)c3ccco3)CC2)c(Cl)c1)c1cc2ccccc2o1	NTR1 agonist 42 | NTR1 ag confirm 63
COn1c2c(c3c4nonc4ccc31)CCCC2	none
CCOc1ccc(NS(=O)(=O)c2ccc(C(=O)N(C)CC(=O)Nc3ccc(OC)cc3)cc2)cc1	none
CCOC(=O)C1(C)CCN1C(=O)c1ccc2ccccc2c1 (stereo not given)	none (no result: TMEM16A act, NTR1 agonist, TMEM16A inh)
N#C/C(=C\c1cn[nH]c1-c1ccc(Cl)cc1)C(=O)NCc1ccccc1	NTR1 agonist 43 | NTR1 ag confirm inactive
Cc1cccc(OCC(=O)NCC(=O)N/N=C/c2ccc(O)cc2O)c1	NTR1 agonist 40 | NTR1 ag confirm inactive

Source: PubChem BioAssay
